These results are taken from PubChem BioAssay (Tox21).

Values joined by “and” are separate entries in the source; they are usually repeats but may differ in a detail not shown here. Equal values may be shown once. Results filed as inconclusive are left out. Active and inactive are the calls of the source. Calls follow the shape of the dose curve; as a rule, active = well fitted activation curve with a large enough effect in the repeat runs; inconclusive = weak or mixed curves; inactive = flat fitted curve, though single readings scatter.
% is scaled to controls: 0 for no effect and ±100 for the full control effect; potency is read from the fitted curve at half-maximal effect.

The experiment in a line: A CellTox Green Cytotoxicity Assay to monitor cytotoxicity in HepG2 cells - 24 hour (AID 1224878). Also: nearly all actives have a fitted effect of over 45% in size. The following applies: CellTox Green fluorescence; series mostly up to 76.8 µM; cytotoxicity: at the top concentration. An excerpt:
National Center for Advancing Translational Sciences [NCATS]
NIH Chemical Genomics Center [NCGC]
U.S. Environmental Protection Agency [EPA]
National Institutes of Environmental Health Sciences [NIEHS]
National Toxicology Program [NTP]
Cell-based models are critical for drug discovery. Determining the natural cytotoxic effects resulting from test compounds is an essential research activity. A CellTox Green Cytotoxicity Assay to monitor cytotoxicity in real time of continues cell culture during 40 hours of the compound treatment was used to screen Tox21 10K library compounds in HepG2 cells. CellTox Green Cytotoxicity Assay is a nonlytic, homogeneous, biofluorescent method to measure cytotoxicity in cell culture after experimental manipulation. The assay system uses a proprietary asymmetric cyanine dye that is excluded from viable cells but preferentially stains the dead cell's DNA. […] Viable cells produce no appreciable increases in fluorescence. Therefore, the fluorescence signal produced by the binding interaction with dead cell DNA is proportional to cytotoxicity.
The mixture of HepG2 cell suspension and reagents were dispensed at 600cells/6 ul/well in 1536-well tissue culture treated black solid bottom plates using a Multidrop dispenser. After the assay plates were incubated at a 37 C/5% CO2 incubator for 5 hours, 23 nL of compounds dissolved in DMSO, positive and negative controls was transferred to the assay plate by a pintool work station. The plates were incubated at 37 C for 40 hours. The fluorescence intensity were measured at 0h, 8h, 16h, 24h, 32h and 40h time points using ViewLux plate reader during compound treatment.
For `O=C(CCCN1CCC(O)(c2ccc(Br)cc2)CC1)c1ccc(F)cc1`, the Potency is 23.9 µM (active).
Regarding `O=Cc1c(Cl)cccc1Cl`, the “cytotoxicity” value was -7.33% (inactive).
On to `OC(CCCN1CCCCC1)(c1ccccc1)c1ccccc1`, for which the “cytotoxicity” value was -1.29% [at 35.3 µM] (inactive).
Consider `CC(COc1ccc(C(C)(C)C)cc1)OS(=O)OCCCl` (stereo not given), for which the “cytotoxicity” value is -3.95% (inactive).
On the same count and under the same terms, the same measure for `C=CC(C)(C)CC(=O)OC`: -0.547% (inactive); for `COCC(O)CO` (stereo not given): -4.85% (inactive).
On the same count and under the same terms, the same measure for `CCCCC(CC)C(=O)OCCOCCOCCOCCOC(=O)C(CC)CCCC` (stereo not given): 0.747% (inactive); for `Nc1ccc(S(=O)(=O)O)cc1`: 2.85% (inactive); for `CCCCOC(=O)CCS`: -13.2% (inactive).
The same measure, in the same setting: the same measure for `Oc1cc(O)c(Cl)cc1Cl`: 8.2% (inactive); for `ON(Cc1ccccc1)Cc1ccccc1`: 9.41% (inactive); for `Cc1ccc(Nc2nccc(N(C)c3ccc4c(C)n(C)nc4c3)n2)cc1S(N)(=O)=O`: 0.859% [at 35.3 µM] (inactive).
As for `O=C(O)C(Cc1cc(I)c(O)c(I)c1)c1ccccc1` (stereo not given), the “cytotoxicity” value is 2.04% [at 35.3 µM] (inactive).
On the same count and under the same terms, the same measure for `O=C(O)c1ccccc1NCCc1ccccc1`: -14.7% [at 35.3 µM] (inactive); for `CCOC(=O)N1CCC(n2c(=O)[nH]c3cc(Cl)ccc32)CC1`: -1.35% [at 35.3 µM] (inactive).
Take `CC(CCO)CCc1ccccc1` (stereo not given): the “cytotoxicity” value is 23% (inactive).
With `COCc1c(C(C)C)nc(C(C)C)c(/C=C/[C@@H](O)C[C@@H](O)CC(=O)O)c1-c1ccc(F)cc1`, the Potency was 301 nM (active) and 4.32 µM (active).
Consider `Cc1ccc(S(=O)(=O)NC2CCCCC2)cc1`, for which the “cytotoxicity” value was -1.27% (inactive).
The same measure, in the same setting: the same measure for `CN1CCN(c2c(F)cc3c(=O)c(C(=O)O)cn4c3c2OCN4C)CC1`: -1.37% [at 15.8 µM] (inactive); for `CC(C)CCCCCCOC(=O)CCCCC(=O)OCCCCCCC(C)C`: -5.79% (inactive); for `C[C@@H]1C[C@H]2[C@@H]3CCC4=CC(=O)C=C[C@]4(C)[C@@]3(F)[C@@H](O)C[C@]2(C)[C@@]1(O)C(=O)CO`: -1.76% (inactive).
In the case of `CC#N`, the “cytotoxicity” value is -1.73% (inactive).
On the same count and under the same terms, with `CCCCCCCC/C=C\CCCCCCCC(=O)OC` the figure was -4.01% (inactive).
Still for that read-out and setting: with `O=C(/C=C/c1ccccc1)OCCCc1ccccc1` the figure was -14% (inactive); with `COc1cc2[nH]c(=O)[nH]c(=O)c2cc1OC`, -18% [at 35.3 µM] (inactive).
As for `CN1CCN(CCCN2c3ccccc3Sc3ccc(S(=O)(=O)N(C)C)cc32)CC1`, the Potency is 26.8 µM (active).
`CC(C)CCCC(=O)O`: the “cytotoxicity” value is 5.63% (inactive).
Consider `CO[C@@]12[C@H](COC(N)=O)C3=C(C(=O)C(C)=C(N)C3=O)N1C[C@@H]1N[C@@H]12`, for which the Potency is 8.49 µM (active).
Turning to `Cc1nc2ccccc2s1`, the “cytotoxicity” value is 3.98% (inactive).
In the case of `CC1(C)O[C@@H]2C[C@H]3[C@@H]4CCC5=CC(=O)C=C[C@]5(C)[C@H]4[C@@H](O)C[C@]3(C)[C@]2(C(=O)CO)O1`, the “cytotoxicity” value is -12.5% [at 35.3 µM] (inactive).
Still for that read-out and setting: with `COc1ccc(CCC(=O)c2c(O)cc(O[C@@H]3O[C@H](CO)[C@@H](O)[C@H](O)[C@H]3O[C@@H]3O[C@@H](C)[C@H](O)[C@@H](O)[C@H]3O)cc2O)cc1O` the figure was 0.482% (inactive); with `CC1CC(=O)NN=C1c1ccc(NCC(C)(C)NCC(O)COc2cc(Cl)ccc2C#N)cc1` (stereo not given), -9.06% [at 35.3 µM] (inactive).
Same read-out and setting: with `COC(=O)[C@@H]1CC2=CC(=O)CC[C@]2(C)[C@@]23O[C@@H]2C[C@@]2(C)[C@@H](CC[C@@]24CCC(=O)O4)[C@H]13` the figure was 7.84% [at 35.3 µM] (inactive); with `COc1ccc([C@@H]2Sc3ccccc3NC(=O)[C@@H]2O)cc1`, 8.38% [at 35.3 µM] (inactive); with `O=C(N/N=C/c1ccc([N+](=O)[O-])o1)c1ccc(O)cc1`, 8.37% [at 35.3 µM] (inactive).
Consider `CC(=N\O)/C(C)=N/O`, for which the “cytotoxicity” value was 1.91% (inactive).
As to `Cc1nccn1-c1ccc(Sc2cccc(C3(C(N)=O)CCOCC3)c2)cc1`, the “cytotoxicity” value is 13.6% (inactive).
Same read-out and setting: with `CCC(C(=O)OCCOCCN(CC)CC)c1ccccc1` (stereo not given) the figure was -27.8% [at 35.3 µM] (inactive); with `C[Si]1(C)O[Si](C)(C)O[Si](C)(C)O1`, -9.27% (inactive); with `CCCCN(CCCC)C(=S)SSC(=S)N(CCCC)CCCC`, 10.9% (inactive).
